Experimental findings from PubChem BioAssay are described below.

Activity calls are given as the source filed them.

One assay concerns the target Albumin (Bos taurus) (UniProt P02769). Kind of assay: compounds binding labelled BSA control protein – biochemical, small-molecule microarray, Alexa647 label, 635/667 nm fluorescence, artefact control for SMM control protein annotation, profiling panel (AID 1118).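 Also: score merges 667 nm emission intensity and signal-to-noise per printed compound spot.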 To be noted: BSA-A647 binding, fluorescence 635 nm, higher = more signal.
Assay [1] can be described thus: probe aXIP binding to arrayed compounds – biochemical, NeuroSMM set, 635/667 nm fluorescence, primary screen (AID 1119).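 Also: probe is the protein aXip251-270 applied at 1 µg/mL to compound-printed slides; binding of probe to printed compounds measured as 667 nm fluorescence plus signal to noise.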 Particulars: small-molecule microarray, higher = more signal, called active from +8 up or from −8 down.
The nature of assay [2]: probe aNOTCH3 binding on compound microarray – biochemical, small-molecule microarray, 635/667 nm fluorescence, primary screen (AID 1120).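 Also: probe is a biotin-tagged antibody raised against NOTCH3 rather than NOTCH3 protein; score merges spot fluorescence near 667 nm with spot signal to noise.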 To be noted: higher = more signal.
A short description of assay [3]: probe aNOTCH2 binding on compound microarray – biochemical, small-molecule microarray, 635/667 nm fluorescence, primary screen (AID 1121).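 Also: score merges feature fluorescence read at 667 nm with its signal to noise.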 To be noted: higher = more signal.
In assay [4] the target is Carbonic anhydrase 2 (Homo sapiens) (UniProt P00918). The assay can be described thus: compounds binding carbonic anhydrase 2 – biochemical, small-molecule microarray, Alexa647-labelled CAII, profiling panel (AID 1122). Particulars: CAII-A647 binding fluorescence, higher = more signal.
Assay [5] in a line: COS7 lysate on small-molecule microarray, probe aHis, 635 nm (AID 1123).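 Also: z-score combines 667nm fluorescence intensity with signal-to-noise per printed compound spot.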 Particulars: COS7 cell lysate, fluorescence, higher = more signal.
Assay [6] can be described thus: probe aLAP1 signal on lysate-treated microarray – cell lysate, small-molecule microarray, COS7 lysate, primary screen (AID 1124).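 Also: lysate comes from COS7 cells expressing LAP1 and is applied at 0.3 µg/mL; score merges spot fluorescence near 667 nm with signal-to-noise over triplicate slides.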 To be noted: probe aLAP1, fluorescence, higher = more signal.
The next assay relates to Sam68 (KHDRBS1). Kind of assay: compounds binding KHDRBS1 protein – biochemical, small-molecule microarray, 635 nm fluorescence, primary screen (AID 1125).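 Also: score merges 667 nm channel intensity with signal to noise over triplicate slides.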 Particulars: higher = more signal.
The subject of assay [7] is Chordin-like protein 2 (CHRDL2). Kind of assay: compounds binding chordin-like 2 – biochemical, small-molecule microarray, 635 nm fluorescence, primary screen (AID 1126).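 Also: printed compound slides probed with Chrdl2 protein at 4 µg/mL for 1 h at 4 C; score merges 667 nm emission intensity with signal to noise over three replicate slides.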 To be noted: fluorescence 635 nm, higher = more signal.
Assay [8] addresses Concanavalin-A (Canavalia ensiformis) (UniProt P02866). The assay can be described thus: compounds binding concanavalin A lectin – biochemical, small-molecule microarray, Alexa647 label, 635 nm, artefact control for SMM control protein annotation, primary screen (AID 1127).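 Also: z combines 667 nm emission intensity with signal-to-noise across three replicate slides.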 To be noted: ConA-A647 binding fluorescence, higher = more signal.
Assay [9] can be described thus: compounds binding Alexa647 anti-His antibody – biochemical, small-molecule microarray, 635 nm fluorescence, artefact control for SMM control protein annotation, primary screen (AID 1128).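 Also: score merges feature fluorescence with signal-to-noise for each printed compound spot.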 Particulars: higher = more signal.
The subject of assay [10] is Human papillomavirus type 1a E7 protein (residues 1-88). The assay can be described thus: HPV1a E7 small-molecule binders, primary screen, biochemical, small-molecule microarray, residues 1-88, 635 nm (AID 1129). Particulars: small-molecule microarray binding, fluorescence 635 nm; higher = more signal.
Assay [11] concerns the target Focal adhesion kinase 1 (Homo sapiens) (UniProt Q05397). The assay can be described thus: PTK2 protein binding on printed compound slides – biochemical, small-molecule microarray, 635/667 nm fluorescence, BSA, DTT, primary screen (AID 1130).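 Also: composite of spot emission at 667 nm and signal to noise over triplicate slides.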 To be noted: 635 nm fluorescence, higher = more signal.
Assay [12] deals with Fibrinogen (Alexa647-labelled). Kind of assay: Alexa647-fibrinogen binding to printed small molecules – biochemical, small-molecule microarray, 635/667 nm fluorescence, artefact control for SMM control-protein annotation, profiling panel (AID 1131).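 Also: z-score merges 667 nm fluorescence with per-spot signal-to-noise over triplicate slides.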 Particulars: fibrinogen-A647 binding fluorescence, higher = more signal.
In assay [13] the target is Follistatin (Homo sapiens) (UniProt P19883). The assay can be described thus: FST protein binding to printed compounds – biochemical, small-molecule microarray, 635/667 nm fluorescence, primary screen (AID 1132). Particulars: 635 nm fluorescence, higher = more signal.
Sequence of Follistatin (Homo sapiens) (P19883 whole entry, looked up): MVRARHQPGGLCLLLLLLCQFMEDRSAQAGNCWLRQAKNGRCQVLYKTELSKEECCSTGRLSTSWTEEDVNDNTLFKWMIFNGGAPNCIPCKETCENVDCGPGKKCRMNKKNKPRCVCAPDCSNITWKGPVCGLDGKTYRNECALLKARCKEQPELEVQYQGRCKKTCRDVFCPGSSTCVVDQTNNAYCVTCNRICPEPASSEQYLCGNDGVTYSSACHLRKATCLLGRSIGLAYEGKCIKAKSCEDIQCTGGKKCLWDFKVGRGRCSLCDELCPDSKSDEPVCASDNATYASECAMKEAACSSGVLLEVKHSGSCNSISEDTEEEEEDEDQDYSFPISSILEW
Assay [14] concerns the target Fibroblast growth factor 2 (Homo sapiens) (UniProt P09038). The assay can be described thus: basic fibroblast growth factor binding to printed compounds – biochemical, small-molecule microarray, 635/667 nm fluorescence, primary screen (AID 1133). Particulars: FGF2, fluorescence 635/667, higher = more signal.
Assay [15] is described as follows: JC-1 mitochondrial potential readout, lung cancer cells – cell-based, A549, JC-1 fluorescence, basal, 24 h, 100 nL, profiling panel (AID 1138).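 Also: A549 lung adenocarcinoma cells under basal conditions with no added stimulus; test concentration not given here.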 To be noted: higher = more signal.
For another assay, the system named is Lefty1. Kind of assay: Lefty1 protein binding to printed compounds – biochemical, small-molecule microarray, 635/667 nm fluorescence, primary screen (AID 1139). To be noted: fluorescence 635/667, higher = more signal.
Assay [16] concerns wheat germ agglutinin (Triticum aestivum), Alexa647-labelled. Kind of assay: Alexa647-WGA lectin binding to printed small molecules – biochemical, small-molecule microarray, 635/667 nm fluorescence, artefact control for SMM control-protein annotation, profiling panel (AID 1140).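 Also: score merges 667 nm feature emission with signal to noise over triplicate slides.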 To be noted: WGA-A647 binding, 635 nm fluorescence, higher = more signal.
For assay [17], the target named is Luciferin 4-monooxygenase (Photinus pyralis) (UniProt P08659). Kind of assay: inhibition of purified Photinus pyralis luciferase – biochemical, luminescence, purified enzyme, 2006 set, primary screen (AID 1141).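 Also: cell-free assay with purified firefly luciferase at 100 ng per well in PBS; test concentration not given here.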 Particulars: purified firefly luciferase, SteadyGlo luminescence, 30 min; higher = more signal, called active from +8 up or from −8 down.
Sequence of Luciferin 4-monooxygenase (Photinus pyralis) (P08659 whole entry, looked up): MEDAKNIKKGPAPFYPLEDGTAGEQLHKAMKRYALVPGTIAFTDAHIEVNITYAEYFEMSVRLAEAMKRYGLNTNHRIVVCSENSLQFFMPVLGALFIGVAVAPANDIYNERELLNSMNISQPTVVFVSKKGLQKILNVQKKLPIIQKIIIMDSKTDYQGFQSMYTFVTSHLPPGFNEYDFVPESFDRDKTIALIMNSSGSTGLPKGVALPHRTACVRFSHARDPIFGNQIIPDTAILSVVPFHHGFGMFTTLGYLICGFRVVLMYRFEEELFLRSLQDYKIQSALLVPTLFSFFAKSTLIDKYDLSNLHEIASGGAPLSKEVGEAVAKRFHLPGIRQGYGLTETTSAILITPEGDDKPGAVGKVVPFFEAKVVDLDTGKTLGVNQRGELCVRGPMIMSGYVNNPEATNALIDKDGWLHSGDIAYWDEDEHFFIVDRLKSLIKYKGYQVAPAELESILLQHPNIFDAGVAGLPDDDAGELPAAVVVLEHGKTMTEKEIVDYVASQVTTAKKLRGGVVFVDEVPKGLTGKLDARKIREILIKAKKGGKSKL

Sequence of Concanavalin-A (Canavalia ensiformis) (P02866 whole entry, looked up): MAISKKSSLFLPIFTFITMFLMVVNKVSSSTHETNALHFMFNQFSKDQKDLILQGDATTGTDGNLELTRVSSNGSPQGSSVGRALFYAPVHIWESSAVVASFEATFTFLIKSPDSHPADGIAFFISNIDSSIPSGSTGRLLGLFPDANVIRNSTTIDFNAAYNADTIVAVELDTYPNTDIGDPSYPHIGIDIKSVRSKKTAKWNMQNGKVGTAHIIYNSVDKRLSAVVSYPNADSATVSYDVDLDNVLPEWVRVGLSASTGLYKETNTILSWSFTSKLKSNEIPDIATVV
Sequence of Focal adhesion kinase 1 (Homo sapiens) (Q05397 whole entry, looked up): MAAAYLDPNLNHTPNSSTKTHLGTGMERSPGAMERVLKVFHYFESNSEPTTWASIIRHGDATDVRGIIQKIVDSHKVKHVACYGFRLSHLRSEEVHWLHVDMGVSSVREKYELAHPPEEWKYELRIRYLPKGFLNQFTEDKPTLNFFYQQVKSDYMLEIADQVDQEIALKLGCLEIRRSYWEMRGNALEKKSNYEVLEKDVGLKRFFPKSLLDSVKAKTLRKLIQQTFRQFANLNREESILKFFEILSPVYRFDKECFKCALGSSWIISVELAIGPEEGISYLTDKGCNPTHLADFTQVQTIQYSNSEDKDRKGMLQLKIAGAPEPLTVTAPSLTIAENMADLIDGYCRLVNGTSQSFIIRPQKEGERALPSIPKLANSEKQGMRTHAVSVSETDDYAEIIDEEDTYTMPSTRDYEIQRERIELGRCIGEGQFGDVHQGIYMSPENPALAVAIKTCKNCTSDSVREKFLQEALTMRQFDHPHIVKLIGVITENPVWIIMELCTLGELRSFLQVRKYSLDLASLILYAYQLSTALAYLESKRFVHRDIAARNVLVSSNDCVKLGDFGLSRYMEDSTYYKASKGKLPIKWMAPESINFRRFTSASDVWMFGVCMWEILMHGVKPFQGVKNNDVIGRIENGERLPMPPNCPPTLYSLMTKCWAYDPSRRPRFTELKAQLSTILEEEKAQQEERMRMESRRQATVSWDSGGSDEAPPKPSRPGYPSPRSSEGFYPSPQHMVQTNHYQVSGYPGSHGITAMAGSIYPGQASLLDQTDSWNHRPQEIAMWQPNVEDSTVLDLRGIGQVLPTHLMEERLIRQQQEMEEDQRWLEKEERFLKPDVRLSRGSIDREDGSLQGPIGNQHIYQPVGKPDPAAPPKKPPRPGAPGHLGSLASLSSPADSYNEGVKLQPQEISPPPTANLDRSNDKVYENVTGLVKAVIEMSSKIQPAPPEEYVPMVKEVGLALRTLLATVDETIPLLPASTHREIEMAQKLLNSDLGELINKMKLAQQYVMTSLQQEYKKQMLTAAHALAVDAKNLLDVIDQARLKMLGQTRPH
Sequence of Fibroblast growth factor 2 (Homo sapiens) (P09038 whole entry, looked up): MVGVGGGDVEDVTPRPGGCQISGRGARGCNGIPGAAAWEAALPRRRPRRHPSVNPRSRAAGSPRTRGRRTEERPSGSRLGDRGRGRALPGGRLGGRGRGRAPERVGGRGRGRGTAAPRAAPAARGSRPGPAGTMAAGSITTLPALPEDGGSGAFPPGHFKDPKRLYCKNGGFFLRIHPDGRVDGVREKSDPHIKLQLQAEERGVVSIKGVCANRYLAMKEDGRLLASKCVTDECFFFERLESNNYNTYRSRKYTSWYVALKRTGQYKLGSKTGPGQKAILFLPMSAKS
Sequence of Albumin (Bos taurus) (P02769 whole entry, looked up): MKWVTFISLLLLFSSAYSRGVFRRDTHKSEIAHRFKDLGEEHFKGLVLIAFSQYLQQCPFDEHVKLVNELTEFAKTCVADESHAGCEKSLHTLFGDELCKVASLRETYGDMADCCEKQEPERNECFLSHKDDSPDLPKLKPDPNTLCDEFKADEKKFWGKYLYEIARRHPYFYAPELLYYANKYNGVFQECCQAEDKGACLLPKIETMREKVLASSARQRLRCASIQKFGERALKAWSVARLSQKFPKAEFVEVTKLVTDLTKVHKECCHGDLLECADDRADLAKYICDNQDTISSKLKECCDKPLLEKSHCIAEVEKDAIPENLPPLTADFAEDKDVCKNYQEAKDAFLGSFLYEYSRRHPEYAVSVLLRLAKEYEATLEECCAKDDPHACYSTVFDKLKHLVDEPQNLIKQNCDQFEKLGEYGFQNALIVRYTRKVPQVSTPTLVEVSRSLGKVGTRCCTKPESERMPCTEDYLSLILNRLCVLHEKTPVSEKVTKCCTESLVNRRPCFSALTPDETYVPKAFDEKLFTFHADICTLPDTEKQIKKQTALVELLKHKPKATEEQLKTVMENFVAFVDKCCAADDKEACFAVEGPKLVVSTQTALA

In the case of `COCCOC(=O)N1C(=O)[C@@]2(c3cc(C#CCCO)ccc31)[C@H](c1ccc(O)cc1)N1[C@H](c3ccccc3)[C@H](c3ccccc3)OC(=O)[C@H]1[C@@H]2C(=O)Nc1nc2ccccc2s1`, the composite z-score is 0.0742 with Albumin (Bos taurus); 0.272 in assay [2]; -0.0649 in assay [3]; 0.16 in assay [4]; 0.372 in assay [5]; 0.403 in [6]. Also, the composite z-score came to 1.29 in the assay on Sam68 (KHDRBS1); 0.633 in [7]; 1.17 in [8]; 0.607 in assay [9]; 1.19 in assay [10]; 0.214 in assay [11]. The composite z-score worked out at 0.992 in assay [12]; 1.27 in assay [13]; 0.955 in assay [14]; 1.22 in the assay with Lefty1; 0.658 in [16]. Further, the composite Z-score in assay [1] is -0.0844 (inactive). For the same compound, the z-score in assay [15] was -2.54; in assay [17] it was 0.0884 (inactive).

For `CN1C2C=C(c3ccc(CO)cc3)C(C3C(=O)N(C(N)=O)C(=O)C32)C1c1cccs1` (stereo not given), the composite z-score is -0.444 with Albumin (Bos taurus); 0.0261 in assay [2]; -0.162 in assay [3]; 0.704 in assay [4]; 0.4 in assay [5]; -0.342 in assay [6]. Further, the composite z-score in the assay on Sam68 (KHDRBS1) is 0.0726; in assay [7] it was -0.934; in [8], -0.0029; in assay [9], -0.734; in assay [10], -0.343; in assay [11], -0.0644. The composite z-score was -0.25 in [12]; -0.513 in [13]; -0.676 in assay [14]; 0.358 with Lefty1; -0.543 in [16]. Moreover, the composite Z-score in assay [1] is 0.173 (inactive). Also, the z-score in [15] was 1.38; in assay [17], -1.49 (inactive).

Consider `CC(=O)NCCCC[C@@H]1NC(=O)[C@H]2C[C@@H](C(=O)NCCCCCCN(C)C)[C@@H](c3cccc(OCCO)c3)N2C1=O`, for which the composite z-score in the assay with Albumin (Bos taurus) was -1.13; in assay [2] it was 0.259; in assay [3] it was 0.075; in assay [4], 0.694; in assay [5], 1.73; in assay [6], 1.09. The composite z-score in the assay on Sam68 (KHDRBS1) amounted to 1.32; in assay [7], 1.43; in [8], 1.16; in [9], 2.66; in [10] it was 1.2; in assay [11], 1.15. In addition, the composite z-score in [12] was determined as 0.478; in assay [13], 1.37; in assay [14], 1.33; in the assay on Lefty1, 1.57; in [16] it was 0.797. Moreover, the composite Z-score in [1] is 3.25 (inactive). Also, the z-score in [15] is -0.153; in assay [17], -0.805 (inactive).

Take `CCOC(=O)C[C@H]1[C@H](OC(=O)Cc2ccc3c(c2)OCO3)[C@@H](NC(=O)CC(C)C)c2cc(OCCCO)ccc2N1C(=O)c1ccccc1`: the composite z-score with Albumin (Bos taurus) is 0.842; in assay [2] it was -0.0682; in [3] it was 0.0972; in [4], 0.186; in assay [5] it was 0.41; in assay [6], -0.0777. For the same compound, the composite z-score was 0.562 with Sam68 (KHDRBS1); 0.133 in [7]; -1.14 in assay [8]; -0.314 in assay [9]; 0.157 in [10]; 0.344 in assay [11]. In addition, the composite z-score stood at 0.165 in [12]; 0.45 in assay [13]; 0.503 in [14]; 0.492 with Lefty1; 0.0122 in [16]. The composite Z-score in assay [1] is 0.312 (inactive). Further, the z-score is 1.91 in assay [15] and -1.26 (inactive) in [17].

`C#CCNC(/C=C/c1ccccc1)CO` (stereo not given): the composite z-score with Albumin (Bos taurus) is -0.086; in [2], -0.104; in [3] it was -0.115; in assay [4], -0.152; in [5], 0.14; in assay [6] it was -0.0995. Moreover, the composite z-score in the assay with Sam68 (KHDRBS1) was 0.134; in [7] it was 0.3; in assay [8] it was 0.262; in assay [9] it was 0.638; in [10] it was 0.355; in [11] it was -0.0492. In addition, the composite z-score in assay [12] was 0.269; in assay [13], 0.362; in [14], 0.106; in the assay with Lefty1 it was 0.394; in assay [16], -0.0687. Moreover, in [1], the composite Z-score is 0.234 (inactive). In addition, the results for the z-score in [15] and in assay [17] were -1.07 and 0.835 (inactive), respectively.

With `COC(=O)[C@@]1(Cc2ccccc2CN=[N+]=[N-])N=C(c2ccc(OCCCO)cc2)O[C@H]1c1ccccc1N=[N+]=[N-]`, the composite z-score with Albumin (Bos taurus) is -0.0759; in assay [2], -0.0164; in [3], 0.215; in assay [4], 0.569; in [5], 1.33; in assay [6], -0.507. In addition, the composite z-score with Sam68 (KHDRBS1) is 0.454; in [7], -0.388; in assay [8], 0.544; in assay [9], -0.0307; in [10] it was 0.339; in assay [11] it was 1.96. Also, the composite z-score in assay [12] worked out at 0.694; in assay [13], 0.832; in assay [14], 0.0085; in the assay with Lefty1 it was 0.79; in assay [16], 0.727. For the same compound, the composite Z-score in assay [1] was -0.22 (inactive). For the same compound, the z-score in assay [15] is -0.403; in assay [17], -10.1 (active).

`C[N+](C)(C)CCCCNC(=O)[C@H]1C[C@H]2C(=O)NCC(=O)N2[C@H]1c1cccc(OCCO)c1`: the composite z-score with Albumin (Bos taurus) was -1.39; in [2] it was 0.147; in assay [3], -0.112; in assay [4] it was 0.454; in [5] it was 0.961; in assay [6], 0.258. In addition, the composite z-score in the assay on Sam68 (KHDRBS1) was 1.05; in assay [7], 1.45; in assay [8], 1.12; in [9], 2.81; in assay [10], 0.279; in assay [11] it was -0.0181. Besides, the composite z-score in assay [12] was -0.0364; in assay [13] it was 1.49; in [14], 1.9; in the assay with Lefty1, 1.71; in [16], 0.399. Moreover, the composite Z-score in [1] is 1.49 (inactive). In addition, the values for the z-score in [15] and in assay [17] were -0.776 and -0.162 (inactive), respectively.

With `NC(=O)NCC#Cc1ccc2c(c1)[C@]1(C(=O)N2)[C@H](C(=O)N2CCCCCCC2)[C@H]2C(=O)O[C@H](c3ccccc3)[C@H](c3ccccc3)N2[C@@H]1c1ccccc1OCCO`, the composite z-score with Albumin (Bos taurus) worked out at 0.408; in assay [2], 1.43; in [3] it was 0.985; in assay [4], 0.953; in assay [5], 4.03; in assay [6], 1.26. The composite z-score was 1.31 with Sam68 (KHDRBS1); 1.56 in assay [7]; 1.11 in assay [8]; 1.03 in assay [9]; 1.27 in [10]; 2.88 in [11]. Also, the composite z-score in assay [12] turned out to be 0.743; in assay [13], 1.51; in assay [14], 0.0779; in the assay with Lefty1, 1.32; in [16], 1.59. For the same compound, in assay [1], the composite Z-score was 4.79 (inactive). Also, the z-score in assay [15] is 0.209; in [17] it was -0.984 (inactive).

Regarding `O=C1OCC=C[C@H]2OC34C=CCN(Cc5ccccc5)C(=O)[C@H]3N(CCCCCO)C(=O)[C@@H]4[C@@H]12` (stereo not given in full), the composite z-score is -0.711 with Albumin (Bos taurus); -0.231 in assay [2]; -0.207 in [3]; 0.605 in assay [4]; 0.096 in [5]; -0.493 in [6]. Further, the composite z-score was -0.673 with Sam68 (KHDRBS1); -0.99 in [7]; -1.11 in assay [8]; -0.171 in assay [9]; -0.614 in assay [10]; 0.0672 in assay [11]. In addition, the composite z-score was -0.736 in assay [12]; -1.14 in [13]; -1.24 in assay [14]; -1.09 in the assay on Lefty1; -1.29 in assay [16]. In addition, the composite Z-score in [1] is 1.78 (inactive). Besides, the z-score in assay [15] is 0.0704; in assay [17], -0.423 (inactive).
